# Test results from PubChem BioAssay AID504433 (National Center for Advancing Translational Sciences (NCATS), 2011).
# Inconclusive results are not listed. Activity calls are given as the source filed them. The call rests on the fitted dose curve; in most records, active means well fitted inhibition curve with a large enough effect; inconclusive means small, poorly fitted or top-dose-only effect; inactive means flat fitted curve, though single readings scatter.
# Assay: Secondary Assay for lipid storage modulators: Cytotoxcity for probe SAR round 2
# Excerpt: NIH Molecular Libraries Probe Production Centers Network [MLPCN] NIH Chemical Genomics Center [NCGC] MLPCN Grant: 1 R03 MH085686-01 Assay Submitter (PI): Beller, Mathias; Max-Planck-Institut fur Biophysikalische Chemie, Germany. NCGC Assay Overview: Storing lipids as a reservoir for energy or the anabolism of elementary metabolites is a common feature of probably all cells and is conserved from bacteria to humans. The universal cellular lipid storage organelle is the so-called lipid storage droplet (LD). Although ubiquitous, LDs share a simple structure composed of a hydrophobic core that harbors the storage lipids, which is shielded by a droplet-specific phospholipid monolayer to which proteins are attached. The current model of LD biogenesis involves an incorporation of the lipid core into the membrane leaflets of the endoplasmic reticulum (ER) followed by a subsequent budding-like maturation of a LD, which ultimately pinches off. Once released, LD volume can increase by localized lipogenesis or fusion of existing droplet. Storage lipids are re-mobilized enzymatically by lipase activity. […]
# Assay Protocol Summary: Cytotoxcity assay was performed with embryonic Drosophila S3 cells (Bloomington Drosophila Genomics Resource Center [DGRC]). […] Luminescence was detected on the Perkin Elmer ViewLux.
smiles,measurement,value
CCC/C=C/C/C=C/C=C/C=N/NN=O,outcome,inactive
